Several values for one entry are separate records, joined by “and”; a condition that tells them apart may be missing. Equal entries are not always repeated. The campaign covered roughly 5,500 compounds. About 2,000 (36%) were called active. Another 18% or so got no clear call; they are omitted. Rule as the data show it: active = normalized growth mostly below about 0.91 (no sharp cut-off); inconclusive = no clear call, values can overlap the other calls; inactive = mostly above about 0.92. Some of the results follow.
Test: chemical genetic growth profiling, strain panel (AID 1159580);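 also: tested at 20 µM; growth read once vehicle control cultures reached saturation at 30 °C; 1 = growth at the plate median or of vehicle wells; lower values mean less growth of the strain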
Settings: S. cerevisiae deletion strains, growth OD

With `C=C1C(=O)O[C@@H]2C3O[C@]3(C)CC/C=C(\C)CC[C@@H]12` (stereo partly specified) the normalized growth (locus YAL013W, strain DEP1, stronger effect = lower value) was 0.878 (active), the normalized growth (locus YAL021C, strain ccr4, stronger effect = lower value) was 0.967 (inactive) and the normalized growth (locus YAL026C, strain drs2, stronger effect = lower value) was 0.914 (inactive). The normalized growth (locus YAL030W, strain snc1, stronger effect = lower value) was 0.983 (inactive), the normalized growth (locus YBL061C, strain skt5, stronger effect = lower value) was 1.01 (inactive) and the normalized growth (locus YBR009C, strain hhf1, stronger effect = lower value) was 0.977 (inactive). The normalized growth (locus YBR021W, strain FUR4, stronger effect = lower value) was 1.06 (inactive), the normalized growth (locus YBR023C, strain chs3, stronger effect = lower value) was 0.964 (inactive) and the normalized growth (locus YBR171W, strain sec66, stronger effect = lower value) was 0.975 (inactive). For the same compound, the normalized growth (locus YBR229C, strain ROT2, stronger effect = lower value) was 0.941 (inactive), the normalized growth (locus YBR231C, strain swc5, stronger effect = lower value) was 1.01 (inactive) and the normalized growth (locus YBR279W, strain paf1, stronger effect = lower value) was 0.948 (inactive). The normalized growth (locus YCL011C, strain gbp2, stronger effect = lower value) was 0.978 (inactive), the normalized growth (locus YCL016C, strain dcc1, stronger effect = lower value) was 0.946 (inactive) and the normalized growth (locus YCL029C, strain bik1, stronger effect = lower value) was 0.905 (active). The normalized growth (locus YCL069W, strain vba3, stronger effect = lower value) was 1 (inactive), the normalized growth (locus YCR088W, strain abp1, stronger effect = lower value) was 0.983 (inactive) and the normalized growth (locus YDL005C, strain med2, stronger effect = lower value) was 0.989 (inactive). The normalized growth (locus YDL035C, strain GPR1, stronger effect = lower value) was 0.838 (active), the normalized growth (locus YDL040C, strain nat1, stronger effect = lower value) was 0.993 (inactive) and the normalized growth (locus YDL074C, strain BRE1, stronger effect = lower value) was 0.671 (active). For the same compound, the normalized growth (locus YDL101C, strain DUN1, stronger effect = lower value) was 0.87 (active), the normalized growth (locus YDL134C, strain PPH21, stronger effect = lower value) was 0.903 (inactive) and the normalized growth (locus YDL185W, strain tfp1, stronger effect = lower value) was 0.913 (inactive). For the same compound, the normalized growth (locus YDL192W, strain arf1, stronger effect = lower value) was 0.729 (active), the normalized growth (locus YDR001C, strain nth1, stronger effect = lower value) was 0.997 (inactive) and the normalized growth (locus YDR069C, strain doa4, stronger effect = lower value) was 0.981 (inactive). For the same compound, the normalized growth (locus YDR101C, strain arx1, stronger effect = lower value) was 0.864 (active), the normalized growth (locus YDR137W, strain rgp1, stronger effect = lower value) was 0.556 (active) and the normalized growth (locus YDR150W, strain NUM1, stronger effect = lower value) was 0.917 (inactive). For the same compound, the normalized growth (locus YDR159W, strain sac3, stronger effect = lower value) was 1.02 (inactive), the normalized growth (locus YDR162C, strain NBP2, stronger effect = lower value) was 0.455 (active) and the normalized growth (locus YDR195W, strain ref2) was 1.06 (inactive). For the same compound, the normalized growth (locus YDR297W, strain sur2, stronger effect = lower value) was 0.998 (inactive), the normalized growth (locus YDR318W, strain mcm21, stronger effect = lower value) was 0.739 (active) and the normalized growth (locus YDR334W, strain swr1, stronger effect = lower value) was 0.987 (inactive). For the same compound, the normalized growth (locus YDR335W, strain msn5, stronger effect = lower value) was 0.976 (inactive), the normalized growth (locus YDR388W, stronger effect = lower value) was 0.901 (active) and the normalized growth (locus YDR392W, strain spt3, stronger effect = lower value) was 0.532 (active). The normalized growth (locus YDR502C, strain sam2, stronger effect = lower value) was 0.818 (active), the normalized growth (locus YEL003W, strain gim4, stronger effect = lower value) was 0.973 (inactive) and the normalized growth (locus YEL037C, strain rad23, stronger effect = lower value) was 0.992 (inactive). For the same compound, the normalized growth (locus YEL061C, strain CIN8 (second series), stronger effect = lower value) was 1 (inactive), the normalized growth (locus YEL061C, strain CIN8, stronger effect = lower value) was 0.86 (active) and the normalized growth (locus YER015W, strain faa2, stronger effect = lower value) was 0.993 (inactive). The normalized growth (locus YER016W, strain bim1, stronger effect = lower value) was 0.997 (inactive), the normalized growth (locus YER110C, stronger effect = lower value) was 0.879 (active) and the normalized growth (locus YER111C, strain swi4, stronger effect = lower value) was 0.992 (inactive). For the same compound, the normalized growth (locus YER155C, strain BEM2 (second series), stronger effect = lower value) was 0.888 (inactive), the normalized growth (locus YER155C, strain BEM2, stronger effect = lower value) was 0.798 (active) and the normalized growth (locus YER167W, strain BCK2, stronger effect = lower value) was 0.694 (active). The normalized growth (locus YFR010W, strain ubp6, stronger effect = lower value) was 0.992 (inactive), the normalized growth (locus YGL078C, strain dbp3, stronger effect = lower value) was 0.937 (inactive) and the normalized growth (locus YGL086W, strain mad1, stronger effect = lower value) was 0.792 (active). The normalized growth (locus YGL167C, strain pmr1, stronger effect = lower value) was 0.97 (inactive), the normalized growth (locus YGL173C, strain kem1, stronger effect = lower value) was 0.956 (inactive) and the normalized growth (locus YGL227W, strain vid30, stronger effect = lower value) was 0.999 (inactive). The normalized growth (locus YGL240W, strain doc1, stronger effect = lower value) was 0.962 (inactive), the normalized growth (locus YGL248W, strain PDE1, stronger effect = lower value) was 0.879 (active) and the normalized growth (locus YGL253W, strain hxk2, stronger effect = lower value) was 0.963 (inactive). The normalized growth (locus YGR078C, strain PAC10, stronger effect = lower value) was 0.695 (active), the normalized growth (locus YGR135W, strain pre9, stronger effect = lower value) was 0.749 (active) and the normalized growth (locus YGR229C, strain SMI1, stronger effect = lower value) was 0.396 (active). The normalized growth (locus YGR252W, strain gcn5, stronger effect = lower value) was 0.771 (inactive), the normalized growth (locus YHR013C, strain ard1, stronger effect = lower value) was 0.894 (inactive) and the normalized growth (locus YHR027C, strain rpn1, stronger effect = lower value) was 0.991 (inactive). The normalized growth (locus YHR030C, strain SLT2, stronger effect = lower value) was 0.722 (active) and 0.968 (inactive), the normalized growth (locus YHR079C, strain IRE1 (second series), stronger effect = lower value) was 0.861 (active) and the normalized growth (locus YHR079C, strain IRE1, stronger effect = lower value) was 0.966 (inactive). For the same compound, the normalized growth (locus YHR094C, strain hxt1, stronger effect = lower value) was 0.934 (inactive), the normalized growth (locus YHR129C, strain ARP1, stronger effect = lower value) was 0.801 (active) and the normalized growth (locus YHR142W, strain chs7, stronger effect = lower value) was 0.962 (inactive). The normalized growth (locus YHR200W, strain rpn10, stronger effect = lower value) was 0.924 (inactive), the normalized growth (locus YIL066C, strain RNR3, stronger effect = lower value) was 0.7 (active) and the normalized growth (locus YIL073C, strain SPO22, stronger effect = lower value) was 0.588 (active). The normalized growth (locus YIL125W, strain kgd1, stronger effect = lower value) was 0.937 (inactive), the normalized growth (locus YIR030C, strain dcg1, stronger effect = lower value) was 0.912 (active) and the normalized growth (locus YJL092W, strain hpr5, stronger effect = lower value) was 0.987 (inactive). For the same compound, the normalized growth (locus YJL095W, strain BCK1 (second series), stronger effect = lower value) was 0.976 (inactive), the normalized growth (locus YJL095W, strain BCK1, stronger effect = lower value) was 0.446 (active) and 0.99 (inactive) and the normalized growth (locus YJL115W, strain asf1, stronger effect = lower value) was 0.991 (inactive). For the same compound, the normalized growth (locus YJL129C, strain trk1, stronger effect = lower value) was 1 (inactive), the normalized growth (locus YJL134W, strain LCB3, stronger effect = lower value) was 0.943 (inactive) and the normalized growth (locus YJL154C, strain vps35, stronger effect = lower value) was 0.998 (inactive). For the same compound, the normalized growth (locus YJL164C, strain tpk1, stronger effect = lower value) was 0.95 (inactive), the normalized growth (locus YJL166W, strain qcr8, stronger effect = lower value) was 0.961 (inactive) and the normalized growth (locus YJL168C, strain set2, stronger effect = lower value) was 0.914 (active). For the same compound, the normalized growth (locus YJL187C, strain SWE1 (second series), stronger effect = lower value) was 0.866 (active), the normalized growth (locus YJL187C, strain SWE1, stronger effect = lower value) was 0.963 (inactive) and the normalized growth (locus YJR043C, strain POL32, stronger effect = lower value) was 0.752 (active). The normalized growth (locus YJR066W, strain TOR1, stronger effect = lower value) was 0.937 (inactive).
